Records with an inconclusive call do not appear. Active and inactive are the calls of the source. Unless noted, calls come from the whole dose curve; as a rule, active = well fitted curve in the direction sought with a large enough effect; inconclusive = small, poorly fitted or top-dose-only effect, or another doubt; inactive = no such curve, though single readings can be large; an effect the other way counts as inactive or inconclusive.

In experiment [1] the target is Methanococcus maripaludis chaperonin (MmCpn) (UniProt Q6LX38). Nature of the experiment: High-Throughput Screening for Modulators of Cytosolic Chaperonin Activity: MmCpn Primary Screen (AID 488978).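 Note: 50 nM MmCpn enzyme hydrolysing 30 µM ATP at 37 °C; 0% is about no effect.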 In short, it runs like this:
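Measures ATPase turnover of the M. maripaludis chaperonin (50 nM final) against 30 uM ATP over 10 min at 37C, with compound added 5 min beforehand at room temperature. ADP is quantified by HTRF immunodetection.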

In experiment [2] the target is Transient receptor potential cation channel subfamily V member 1 (Homo sapiens) (UniProt Q8NER1). Nature of the experiment: HTS Assay for Compounds that Act as Enhancers of the Vanilloid Receptor 1 (AID 488979). Note: 0% is about no effect. In short, it runs like this:
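TRPV1-expressing cells loaded with Fluo-8 calcium dye; compounds added and calcium influx read kinetically for 3 min (agonist phase), then capsaicin at EC20 added and read 2 min more for enhancement. Fluorescence ex 480/em 520 nm.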

The target in experiment [3] is Thyrotropin receptor (Homo sapiens) (UniProt P16473). Nature of the experiment: qHTS Assay for Antagonists of the Thyroid Stimulating Hormone Receptor (AID 488980). Note: series mostly up to about 58 µM; 0% is about no effect. The essentials:
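Cells expressing human TSHR (HEK293) are dispensed in HBSS/HEPES containing 70 uM RO 20-1724, compound is added, then TSH at EC80 (4 nM final). Antibody in lysis buffer follows, 30 minutes at room temperature before HTRF detection.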
A general note: qHTS replaces the single test concentration by a dilution series.

Experiment [4] addresses D(1A) dopamine receptor (Homo sapiens) (UniProt P21728). Nature of the experiment: HTS Assay for Allosteric Agonists of the Human D1 Dopamine Receptor: Primary Screen for Agonists (AID 488981). Note: 0% is about no effect. The essentials: (§1)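 Tetracycline-induced HEK293 T-REx cells force-coupled to calcium signalling were incubated overnight at 30 C and dye-loaded at room temperature. Calcium flux over 180 s after compound addition flagged agonists; a further 180 s read after EC20 dopamine flagged potentiators.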

The target is the same in experiment [5]. Nature of the experiment: HTS Assay for Allosteric Agonists of the Human D1 Dopamine Receptor: Primary Screen for Potentiators (AID 488982). Note: 0% is about no effect. In short, it runs like this: as §1
For experiment [6] the target is unchanged. Nature of the experiment: HTS Assay for Allosteric Agonists of the Human D1 Dopamine Receptor: Primary Screen for Antagonists (AID 488983).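 Note: calcium flux response to an EC80 dopamine challenge measured with no-wash dye; % is set by controls: 0 for no effect and ±100 for the full control effect; nearly all actives have a fitted effect of over 65% in size.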 In short, it runs like this: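 Calcium-flux read-out in inducible HEK293 T-REx cells expressing D1, dye-loaded 30–90 min at room temperature. Kinetic reads: 180 s after compound (agonist phase), then 180 s after an EC80 dopamine challenge.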

Experiment [7] in a line: Validation screen for small molecules that induce genotoxicity in human embryonic kidney (HEK293T) cells expressing luciferase-tagged ELG1 (AID 493106). Note: 0% is about no effect. The essentials:
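ELG1-luciferase reporter readout (ONE-Glo, 30 min, room temperature) after 16 hr compound treatment at 37 °C of HEK293T cells at 2,000 per well. Rising luminescence flags genotoxic stress.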

The target in experiment [8] is Thyrotropin-releasing hormone receptor (Homo sapiens) (UniProt P34981). Nature of the experiment: qHTS for Small Molecule Agonists and Allosteric Enhancers of Human TRH Receptor: Validation Screen for Agonists (AID 493127;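 active = calcium activation more than 3 SD above the typical response in the agonist read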;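 note: intracellular calcium rise by fluo-8 fluorescence before TRH EC20 addition; 0% is about no effect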). Conditions: TRH receptor agonist cell assay; at 2 µM; stronger effect = higher value. The essentials:
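Compound-evoked intracellular calcium release in fluo-8-loaded TRHR cells, read kinetically on FDSS (Ex 480/Em 530, 1 s/cycle) after 23 nL pintool transfer. Agonist phase preceded 10 nM TRH EC20 addition.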

In experiment [9] the target is Galactokinase (Homo sapiens) (UniProt P51570). Nature of the experiment: qHTS Validation Assay for Inhibitors of Human Galactokinase (GALK) (AID 493189). Note: 0% is about no effect. In short, it runs like this: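 Compounds were pin-transferred into ATP buffer, then GALK-galactose mix was added (final 5 nM enzyme, 100 uM galactose, 35 uM ATP). After 1 h at room temperature, remaining ATP was measured luminescently.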

Experiment [10] can be described thus: Validation screen for small molecules that induce DNA re-replication in SW480 colon adenocarcinoma cells (AID 504364). Note: 0% is about no effect. In short, it runs like this:
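Image-based DNA content read-out: Hoechst stain 40 min, total nuclear fluorescence intensity (ex 405 nm, em 500-530 nm) after 48 h compound exposure of 250 SW480 cells/well at 37 C, 5% CO2, versus DMSO vehicle.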

The target in experiment [11] is Phosphoglycerate kinase, glycosomal (Trypanosoma brucei brucei) (UniProt P07378). Nature of the experiment: qHTS Validation Assay to Find Inhibitors of Phosphoglycerate Kinase (AID 504547).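 Note: control wells lack PGK and mark full inhibition.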 The essentials: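 In TEA buffer (100mM, pH 7.6) containing 5mM MgCl2 and 0.01% Tween-20, the GAPDH-coupled PGK reaction proceeded for 60 minutes at room temperature before a single luminescence reading using Kinase-Glo Plus.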

Experiment [12] addresses phosphoglycerate mutase (Leishmania major) (UniProt Q4Q090). Nature of the experiment: qHTS Validation Assay to Find Inhibitors of Phosphoglycerate Mutase (AID 504548). Note: series mostly up to about 58 µM; % is set by controls: 0 for no effect and ±100 for the full control effect. The settings on record: Potency: inhibition qHTS. In short, it runs like this: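 Lm PGAM 1.25nM final; 100 mM TEA pH 7.6, 5 mM MgCl2, 0.01% Tween-20; 45 min RT; Kinase-GloPlus, 10 min; end-point luminescence. Enzyme-free wells as negative controls.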

The target of experiment [13] is Ubiquitin carboxyl-terminal hydrolase 1 (Homo sapiens) (UniProt O94782). Nature of the experiment: Inhibitors of USP1/UAF1: Pilot qHTS (AID 504865).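 Note: rhodamine fluorescence freed from ubiquitin-rhodamine substrate followed over time; top concentration of the series differs between compounds; % is set by controls: 0 for no effect and ±100 for the full control effect; nearly all actives have a fitted effect of over 35% in size.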 The essentials: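 Kinetic fluorescence assay: 1nM USP1/UAF1, 15 min compound preincubation, then 150nM Ub-Rho; 480/540 nm.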
The nature of experiment [14]: qHTS for Inhibitors of ATXN expression: Validation of Cytotoxic Assay (AID 588349). Note: % is set by controls: 0 for no effect and ±100 for the full control effect. The essentials: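 Cytotoxicity counter-screen: ATP-based luminescent viability (CellTiter Glo) after 72 hr exposure of HEK293 cells to a compound titration at 37 degrees C.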
Experiment [15] is described as follows: Nrf2 qHTS screen for inhibitors: Validation (AID 493153; active = well fitted inhibition curve with a large enough effect in the main read-out, with a control signal flat, not every such curve was filed as active). The settings on record: Potency: luciferase luminescence; viability change: measured here: cytotoxicity max response. The essentials:
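Concentration-response on A549 ARE_Fluc reporter cells exposed 18-24 h at 37 C, 5% CO2. Cytotoxicity read first by CellTiter-Fluor fluorescence (Ex 405/Em 525), then Nrf2 inhibition by BugLite luminescence after 15 min.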

Experiment [16] can be described thus: qHTS for Inhibitors of Cell Surface uPA Generation: Validation Assay (AID 493164).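 Note: RAW 264.7 macrophage cells exposed to compound for 18 h; 0% is about no effect.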 In short, it runs like this:
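ATP-Lite luminescence read-out: ATP remains high when uPA activity-dependent LF translocation into the cytoplasm is blocked. RAW 264.7 cells, 18 h compound exposure at 37 C; 7-point titration, 2.45 nM to 38.3 uM final.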

Experiment [17] deals with Peptidyl-prolyl cis-trans isomerase NIMA-interacting 1 (Homo sapiens) (UniProt Q13526). Nature of the experiment: qHTS Validation Assay to Find Inhibitors of Pin1 (AID 504536; active = well fitted inhibition curve with a large enough effect in the polarisation, with a control signal flat, not every such curve was filed as active; the % refers to the polarisation;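 note: 0% = full Pin1 enzyme wells and -100% = no-enzyme wells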). The essentials: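 Fluorescence polarization competition: compounds (titration) displace HiFluor-488-labeled Pin1-1b peptide from Pin1 (0.3 uM final) in pH 7.5 HEPES buffer with DTT, 10 min at room temperature; %Activity normalized to no-enzyme wells, curves fitted.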

The target of experiment [18] is ATPase family AAA domain-containing protein 5 (Homo sapiens) (UniProt Q96QE3). Nature of the experiment: Validation screen for small molecules that inhibit ELG1-dependent DNA repair in human embryonic kidney (HEK293T) cells expressing luciferase-tagged ELG1 (AID 493107). Note: potency is the fitted concentration of half-maximal effect; nearly all actives have a fitted effect of over 70% in size. In short, it runs like this: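 Luciferase read-out, ONE-Glo, 30 min at room temperature, follows 16 h co-exposure at 37 C of compound and the DNA-damaging agent 5-fluorouridine. Cells: HEK293T with ELG1-luciferase fusion, 2,000 per well, DMSO as vehicle.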

Chain of Transient receptor potential cation channel subfamily V member 1 (Homo sapiens) (Q8NER1 whole entry, looked up): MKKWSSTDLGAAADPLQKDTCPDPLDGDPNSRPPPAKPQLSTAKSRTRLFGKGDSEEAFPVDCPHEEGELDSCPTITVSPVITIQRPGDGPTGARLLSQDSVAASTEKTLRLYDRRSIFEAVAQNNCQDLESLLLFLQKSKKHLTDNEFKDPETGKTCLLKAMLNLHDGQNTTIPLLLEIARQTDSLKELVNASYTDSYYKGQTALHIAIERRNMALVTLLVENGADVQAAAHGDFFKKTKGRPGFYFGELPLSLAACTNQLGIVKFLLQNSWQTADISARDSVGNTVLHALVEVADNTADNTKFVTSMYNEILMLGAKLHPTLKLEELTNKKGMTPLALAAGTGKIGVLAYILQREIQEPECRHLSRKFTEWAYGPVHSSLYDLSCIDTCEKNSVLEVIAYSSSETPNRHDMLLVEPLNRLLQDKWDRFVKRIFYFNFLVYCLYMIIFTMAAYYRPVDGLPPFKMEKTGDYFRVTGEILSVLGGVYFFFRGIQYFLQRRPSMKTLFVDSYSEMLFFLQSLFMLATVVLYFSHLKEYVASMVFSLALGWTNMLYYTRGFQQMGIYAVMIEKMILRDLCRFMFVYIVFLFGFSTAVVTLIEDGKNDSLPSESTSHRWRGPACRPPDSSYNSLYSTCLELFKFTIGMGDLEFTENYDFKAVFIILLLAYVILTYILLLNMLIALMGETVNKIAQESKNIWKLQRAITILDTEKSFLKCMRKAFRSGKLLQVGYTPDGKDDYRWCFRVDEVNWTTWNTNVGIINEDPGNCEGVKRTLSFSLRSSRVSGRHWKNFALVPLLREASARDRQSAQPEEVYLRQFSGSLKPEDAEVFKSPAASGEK
Chain of D(1A) dopamine receptor (Homo sapiens) (P21728 whole entry, looked up): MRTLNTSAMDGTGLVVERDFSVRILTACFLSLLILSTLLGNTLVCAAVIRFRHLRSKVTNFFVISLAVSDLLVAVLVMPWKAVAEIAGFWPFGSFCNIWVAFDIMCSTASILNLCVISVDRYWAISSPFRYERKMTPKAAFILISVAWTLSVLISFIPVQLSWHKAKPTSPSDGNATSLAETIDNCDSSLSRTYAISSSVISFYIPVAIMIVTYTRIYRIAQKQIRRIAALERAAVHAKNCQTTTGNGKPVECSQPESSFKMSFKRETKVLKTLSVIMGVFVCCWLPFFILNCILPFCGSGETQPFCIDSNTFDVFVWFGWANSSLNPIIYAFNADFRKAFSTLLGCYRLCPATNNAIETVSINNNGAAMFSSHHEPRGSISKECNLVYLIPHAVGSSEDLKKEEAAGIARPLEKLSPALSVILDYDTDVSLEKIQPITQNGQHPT
Chain of Ubiquitin carboxyl-terminal hydrolase 1 (Homo sapiens) (O94782 whole entry, looked up): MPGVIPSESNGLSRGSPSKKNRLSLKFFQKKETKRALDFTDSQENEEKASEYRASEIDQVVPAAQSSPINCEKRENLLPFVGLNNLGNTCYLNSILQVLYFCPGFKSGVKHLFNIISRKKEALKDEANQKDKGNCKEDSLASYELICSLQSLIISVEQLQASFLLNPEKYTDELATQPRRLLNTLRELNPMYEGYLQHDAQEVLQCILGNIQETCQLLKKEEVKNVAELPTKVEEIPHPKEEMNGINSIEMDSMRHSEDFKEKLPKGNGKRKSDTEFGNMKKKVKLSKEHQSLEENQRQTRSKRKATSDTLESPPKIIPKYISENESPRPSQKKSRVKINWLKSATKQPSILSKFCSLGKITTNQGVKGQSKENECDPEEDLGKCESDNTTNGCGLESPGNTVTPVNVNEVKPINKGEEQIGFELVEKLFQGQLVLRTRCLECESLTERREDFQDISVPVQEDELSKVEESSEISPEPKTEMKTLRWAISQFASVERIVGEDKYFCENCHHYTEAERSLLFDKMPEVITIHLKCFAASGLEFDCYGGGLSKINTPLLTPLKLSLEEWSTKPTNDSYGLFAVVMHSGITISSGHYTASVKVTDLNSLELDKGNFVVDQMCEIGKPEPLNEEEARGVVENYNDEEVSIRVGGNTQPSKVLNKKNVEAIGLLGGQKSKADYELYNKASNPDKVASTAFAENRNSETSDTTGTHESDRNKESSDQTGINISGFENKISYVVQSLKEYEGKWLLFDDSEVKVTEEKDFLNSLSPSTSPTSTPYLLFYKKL
Chain of Galactokinase (Homo sapiens) (P51570 whole entry, looked up): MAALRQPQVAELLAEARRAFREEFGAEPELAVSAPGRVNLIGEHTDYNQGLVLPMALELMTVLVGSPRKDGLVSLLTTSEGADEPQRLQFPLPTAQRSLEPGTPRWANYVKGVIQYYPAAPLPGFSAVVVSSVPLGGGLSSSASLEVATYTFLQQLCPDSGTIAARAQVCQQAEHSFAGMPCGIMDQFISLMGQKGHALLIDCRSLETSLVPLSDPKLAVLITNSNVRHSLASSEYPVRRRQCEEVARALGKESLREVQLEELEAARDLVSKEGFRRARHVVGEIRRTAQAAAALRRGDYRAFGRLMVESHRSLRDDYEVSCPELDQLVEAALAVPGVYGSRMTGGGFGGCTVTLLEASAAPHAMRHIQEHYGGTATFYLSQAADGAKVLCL
Chain of Peptidyl-prolyl cis-trans isomerase NIMA-interacting 1 (Homo sapiens) (Q13526 whole entry, looked up): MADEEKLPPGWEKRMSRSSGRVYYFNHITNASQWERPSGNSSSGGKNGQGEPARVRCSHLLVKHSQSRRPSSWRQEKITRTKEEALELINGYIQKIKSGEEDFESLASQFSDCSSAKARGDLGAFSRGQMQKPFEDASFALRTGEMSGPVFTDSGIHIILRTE
Chain of Methanococcus maripaludis chaperonin (MmCpn) (Q6LX38 1-543): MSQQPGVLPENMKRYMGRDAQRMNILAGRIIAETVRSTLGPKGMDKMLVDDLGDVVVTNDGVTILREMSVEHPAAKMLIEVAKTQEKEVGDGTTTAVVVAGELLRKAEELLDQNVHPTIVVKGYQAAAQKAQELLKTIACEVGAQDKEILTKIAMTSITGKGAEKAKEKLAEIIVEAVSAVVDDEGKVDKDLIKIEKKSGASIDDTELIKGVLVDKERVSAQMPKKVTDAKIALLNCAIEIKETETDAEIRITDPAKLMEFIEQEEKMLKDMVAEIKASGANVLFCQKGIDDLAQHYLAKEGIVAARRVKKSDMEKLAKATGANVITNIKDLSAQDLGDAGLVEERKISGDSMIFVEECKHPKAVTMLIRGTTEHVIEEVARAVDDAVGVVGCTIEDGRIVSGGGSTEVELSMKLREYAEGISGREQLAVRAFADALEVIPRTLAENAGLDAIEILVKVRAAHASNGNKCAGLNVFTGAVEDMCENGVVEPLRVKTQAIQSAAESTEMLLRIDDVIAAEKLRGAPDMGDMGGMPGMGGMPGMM
Chain of phosphoglycerate mutase (Leishmania major) (Q4Q090 1-553): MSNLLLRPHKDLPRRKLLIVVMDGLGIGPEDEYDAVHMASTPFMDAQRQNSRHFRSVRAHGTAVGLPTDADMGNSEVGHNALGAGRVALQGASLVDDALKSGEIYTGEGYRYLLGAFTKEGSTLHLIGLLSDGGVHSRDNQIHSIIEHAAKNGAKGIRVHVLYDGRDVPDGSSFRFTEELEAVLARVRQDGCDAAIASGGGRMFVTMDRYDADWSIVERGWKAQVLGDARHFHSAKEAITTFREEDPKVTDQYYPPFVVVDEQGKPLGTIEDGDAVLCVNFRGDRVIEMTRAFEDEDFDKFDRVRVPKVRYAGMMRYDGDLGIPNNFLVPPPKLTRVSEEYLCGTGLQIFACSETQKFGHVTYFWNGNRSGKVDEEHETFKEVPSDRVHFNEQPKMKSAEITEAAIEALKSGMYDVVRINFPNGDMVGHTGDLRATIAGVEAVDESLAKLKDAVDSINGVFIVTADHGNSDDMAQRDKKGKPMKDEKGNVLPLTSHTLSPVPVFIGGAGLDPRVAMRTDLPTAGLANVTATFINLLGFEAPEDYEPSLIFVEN
Chain of Thyrotropin-releasing hormone receptor (Homo sapiens) (P34981 whole entry, looked up): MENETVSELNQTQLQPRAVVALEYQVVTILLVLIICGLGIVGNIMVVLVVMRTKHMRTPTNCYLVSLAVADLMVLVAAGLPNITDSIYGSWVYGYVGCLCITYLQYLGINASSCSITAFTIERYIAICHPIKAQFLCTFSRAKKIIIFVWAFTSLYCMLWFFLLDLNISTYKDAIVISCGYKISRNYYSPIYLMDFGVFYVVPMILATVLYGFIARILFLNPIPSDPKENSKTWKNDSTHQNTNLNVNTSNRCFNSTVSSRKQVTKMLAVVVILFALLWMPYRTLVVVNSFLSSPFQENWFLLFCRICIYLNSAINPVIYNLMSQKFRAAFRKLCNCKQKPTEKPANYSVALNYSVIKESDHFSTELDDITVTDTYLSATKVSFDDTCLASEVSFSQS
Chain of Thyrotropin receptor (Homo sapiens) (P16473 whole entry, looked up): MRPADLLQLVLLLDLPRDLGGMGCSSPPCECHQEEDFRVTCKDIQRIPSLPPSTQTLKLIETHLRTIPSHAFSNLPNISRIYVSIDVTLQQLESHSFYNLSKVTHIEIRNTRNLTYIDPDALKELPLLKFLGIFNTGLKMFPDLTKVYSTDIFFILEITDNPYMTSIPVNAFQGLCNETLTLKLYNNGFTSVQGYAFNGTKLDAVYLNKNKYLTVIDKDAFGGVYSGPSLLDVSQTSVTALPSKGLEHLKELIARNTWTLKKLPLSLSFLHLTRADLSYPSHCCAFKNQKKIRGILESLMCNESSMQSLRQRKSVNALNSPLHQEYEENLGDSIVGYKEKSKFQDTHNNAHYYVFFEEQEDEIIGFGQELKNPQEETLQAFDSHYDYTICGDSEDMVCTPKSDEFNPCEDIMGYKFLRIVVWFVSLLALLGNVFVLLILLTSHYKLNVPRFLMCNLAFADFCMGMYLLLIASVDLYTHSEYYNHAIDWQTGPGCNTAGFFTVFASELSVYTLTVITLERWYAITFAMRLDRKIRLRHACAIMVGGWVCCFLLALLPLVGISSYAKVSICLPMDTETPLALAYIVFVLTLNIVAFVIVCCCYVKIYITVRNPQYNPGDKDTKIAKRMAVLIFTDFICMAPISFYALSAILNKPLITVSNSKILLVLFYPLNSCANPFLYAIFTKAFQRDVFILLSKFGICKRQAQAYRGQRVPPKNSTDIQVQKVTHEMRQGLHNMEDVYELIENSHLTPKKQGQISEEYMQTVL

With `S=C(S)OC1CC2CC1C1CCCC21` (configuration not stated), the outcome in experiment [1], in [2] and in experiment [3] was inactive. Also, the Potency result in experiment [4], in [5], in [6], in experiment [7], in experiment [9] and in [10] was “inactive” throughout. Moreover, the Potency entry in experiment [11], in experiment [12], in experiment [13] and in experiment [14] was “inactive” each time. In addition, the activation in experiment [8] is 0.125% (inactive).

Take `NO`: the call in experiment [1], in [2], in experiment [3] and in [16] was inactive. Further, the Potency entry in experiment [4], in [5], in [7], in experiment [15], in experiment [9] and in experiment [10] was “inactive” in each case. The Potency result in experiment [17], in [11], in experiment [12], in experiment [13] and in experiment [14] was “inactive” each time. The viability change in experiment [15] is 4.95%.

For `O=C(c1cc(O)c(O)c([N+](=O)[O-])c1)c1ccccc1F`, the compound was classed as inactive in [1], in [2] and in experiment [3]. Besides, the Potency entry in experiment [4], in [5], in [6], in experiment [7], in experiment [9] and in experiment [10] was “inactive” in each case. The Potency result in experiment [12], in experiment [13] and in experiment [14] was “inactive” throughout. Further, the activation in [8] was -0.125% (inactive).

`CN1CCc2cc(NC(=O)Nc3cccnc3)ccc21`: the compound was classed as inactive in experiment [1], in experiment [2], in experiment [3] and in experiment [16]. Moreover, the Potency entry in [4], in experiment [5], in experiment [6], in experiment [15], in [9] and in experiment [10] was “inactive” throughout. Also, the Potency entry in experiment [17], in experiment [11], in experiment [12], in experiment [13] and in [14] was “inactive” each time. Moreover, in [8], the activation is -2.62% (inactive). Also, the viability change in experiment [15] is -3.61%.

Turning to `CN1CCc2ccccc2Cc2[nH]c3ccccc3c2CC1`, the result in experiment [1], in experiment [2], in experiment [3] and in [16] was inactive. Also, the Potency result in experiment [4], in experiment [5], in [7], in experiment [15], in experiment [9] and in experiment [10] was “inactive” each time. The Potency result in experiment [17], in experiment [11], in experiment [12], in [13] and in experiment [14] was “inactive” throughout. The activation in experiment [8] is 0.5% (inactive). For the same compound, the viability change in experiment [15] was -10.2%.

For `c1cnc2c(c1)ccc1cccnc12`, the call in experiment [1], in experiment [2], in experiment [3] and in experiment [16] was inactive. Besides, the Potency entry in [4], in experiment [5], in experiment [6], in experiment [9], in experiment [10] and in experiment [17] was “inactive” throughout. In addition, the Potency entry in experiment [11], in [12] and in experiment [13] was “inactive” in each case. Also, the Potency in experiment [18] is 6.51 µM (active).

Regarding `CCCCCC(O)c1cccc(OCc2ccc3ccccc3n2)c1` (configuration not stated), the compound was called inactive in experiment [1], in [2], in [3] and in experiment [16]. The Potency entry in experiment [4], in experiment [5], in experiment [7], in [9], in experiment [10] and in experiment [11] was “inactive” each time. For the same compound, the Potency result in [12] was “inactive”. Further, the activation in [8] is -5.62% (inactive).

As to `Cc1cc(NC(=O)Nc2ccc3c(ccn3C)c2)sn1`, the result in experiment [1], in [2], in experiment [3] and in [16] was inactive. For the same compound, the Potency entry in [4], in experiment [5], in experiment [15], in experiment [9], in experiment [10] and in [17] was “inactive” each time. In addition, the Potency entry in experiment [11] and in experiment [13] was “inactive” in each case. Besides, in experiment [8], the activation was 0.625% (inactive). For the same compound, the viability change in experiment [15] was 3.91%.

Source of the values: PubChem BioAssay (NCATS).
